An excerpt weighted towards active compounds, which were near 21% of everything screened.
Shiga toxin inh – inhibitors of Shiga toxin in Vero cells | Vero cells, Shiga toxin protein synthesis inhibition reporter | inhibition, % at 38.7 µM | 290,000 compounds, 9.2% hits | AID 2315; in the data active = inhibition mostly above about 28%, no sharp cut-off; inactive = mostly below about 43%; also: 0% is about no effect
HCV inhibitor – inhibitors of hepatitis C virus infection; Huh7.5.1 HCVcc-Cre infection, luciferase reporter, 44 h; Potency, µM (series often up to 41.8 µM), for the others: top-dose activity change, negative = inhibition, hits mostly inhibitors; 340,000 compounds, 3.4% hits; AID 651820; also: potency is read from the fitted curve at half-maximal effect; % is scaled to controls: 0 for no effect and ±100 for the full control effect
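Luciferase read-out (15 sec integration) after a 15 min room-temperature substrate step quantifies HCVcc-Cre infection. Cells, 1,000 per well, had compound added 4 h post-plating, then virus at ~0.5 moi, and were cultured 44 h.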
AMA1-RON2 inh – AMA1-RON2 (P. falciparum) interaction inhibition; 360,000 compounds, 0.2% hits; AID 720542; AlphaScreen AMA1-biotinylated RON2 peptide binding; Potency, µM (top dose mostly 58.2 µM), for inactives: top-dose activity change, negative = inhibition, actives largely listed as inhibitors;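 also: potency is read from the fitted curve at half-maximal effect; 0% = vehicle wells and -100% = peptide control; nearly all actives have a fitted effect of over 45% in size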
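AMA1 (3D7) with his tag at 25 nM final met compounds first, then biotinylated RON2 peptide at 25 nM; detection used donor plus acceptor beads, 10 µg/mL apiece, read by AlphaScreen after 30 min at room temperature.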
CHX counter – counter-screen hit for Shiga toxin inhibitors, cycloheximide; cell reporter, cycloheximide protein synthesis inhibition counterscreen; max response, %; 300,000 compounds, 12% hits; AID 2314; in the data active = max response mostly above about 13%, no sharp cut-off; inactive = mostly below about 14%; also: read at 38.3 µM for the half of the compounds with a filed dose; 0% is about no effect
Pf growth 96h – P. falciparum growth inhibition at 96 hour, primary screen for plastid delayed-death inhibitors; P. falciparum luciferase reporter growth, 96 h; Potency, µM (top dose mostly 28.7 µM), inactives show top-dose activity change, negative = inhibition, most hits filed as inhibitors; 320,000 compounds, 6.9% hits; AID 504834; also: potency is read from the fitted curve at half-maximal effect; % is scaled to controls: 0 for no effect and ±100 for the full control effect
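Plates of compound plus infected erythrocytes (2% hematocrit, 0.05% parasitemia final) incubate 96 hours, 37 C, 5% CO2. Detection reagent added; reduced luminescence from the parasites' luciferase reporter flags inhibition.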
Pf growth 48h – P. falciparum growth inhibition at 48 hours (one generation). P. falciparum luciferase growth in erythrocytes, 48 h. Potency, µM (highest dose often 28.7 µM), inactives show at the highest dose activity change, negative = inhibition, most hits filed as inhibitors. 310,000 compounds, 5.9% hits. AID 504832; also: potency is read from the fitted curve at half-maximal effect; % is scaled to controls: 0 for no effect and ±100 for the full control effect
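Growth was read as firefly luciferase luminescence after a 48 h, 37 C, 5% CO2 exposure of compounds to reporter-bearing P. falciparum cultures (0.1% parasitemia, 2% hematocrit final) in Albumax-supplemented RPMI 1640.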
* hit, by the source's call; [ ] = another dose, or the depositor's remark. Unless noted, calls follow the shape of the dose curve; as a rule, active = well fitted curve in the direction sought with a large enough effect; inconclusive = small, poorly fitted or top-dose-only effect, or another doubt; inactive = no such curve, though single readings can be large; an effect the other way counts as inactive or inconclusive.

For CSc1ncccc1C(=O)Nc1nccs1 the results were Shiga toxin inh -10, HCV inhibitor 20%, AMA1-RON2 inh 25%, CHX counter -3, Pf growth 96h 7% and Pf growth 48h 14%.
Cc1cccc(-n2ncc3c(NCc4ccco4)ncnc32)c1 was read as Shiga toxin inh 64*, HCV inhibitor inconclusive, AMA1-RON2 inh -2%, CHX counter 35*, Pf growth 96h 335% and Pf growth 48h 313%.
For CCOc1cccc2cc(C(=O)N3CCc4ccccc4C3)c(=O)oc12 the results were Shiga toxin inh -4, HCV inhibitor inconclusive, AMA1-RON2 inh -12%, CHX counter 1, Pf growth 96h 5% and Pf growth 48h 12%.
`Clc1ccc(SCc2cn3ccccc3n2)cc1` gave Shiga toxin inh 54*, HCV inhibitor -3%, AMA1-RON2 inh 0%, CHX counter 37*, Pf growth 96h 173% and Pf growth 48h 175%.
Screening CCOC(=O)C[C@@H]1OC[C@H](Cc2ccccc2)N1S(=O)(=O)c1ccc(C)cc1 returned AMA1-RON2 inh 6%.
CC1CC(NC(=O)c2c(O)nc3sccn3c2=O)CC(C)(C)C1 (configuration not stated) was read as HCV inhibitor 3%, AMA1-RON2 inh 62%, Pf growth 96h inconclusive and Pf growth 48h 13µM*.
Screening O=c1c2oc3ccccc3c2ncn1Cc1ccccc1Cl returned Shiga toxin inh 51, HCV inhibitor -28%, AMA1-RON2 inh -1%, CHX counter 17 and Pf growth 48h inconclusive.
Screening O=C1NC(=O)C(=Cc2ccc(-c3ccc(F)cc3O)o2)C(=O)N1 returned Shiga toxin inh 17, HCV inhibitor 13%, AMA1-RON2 inh inconclusive, CHX counter 14*, Pf growth 96h 0% and Pf growth 48h -1%.
For [O-][N+](=Cc1c(Cl)cccc1Cl)CC1(O)CCCCC1 the results were AMA1-RON2 inh -3%.
Screening C=C(C)C1CC=C(C)CC1 (configuration not stated) returned Pf growth 96h 14% and Pf growth 48h 5%.
For CCOc1ccc(NCCC(O)c2ccc(F)cc2)cc1 (configuration not stated) the results were Shiga toxin inh 22, HCV inhibitor 11%, AMA1-RON2 inh -24%, CHX counter 23*, Pf growth 96h 11% and Pf growth 48h -1%.
`CC(=O)N/N=C(/C)c1ccc(NC(=O)c2csc(C)c2C)cc1` gave Shiga toxin inh 147*, HCV inhibitor -17%, AMA1-RON2 inh 0%, CHX counter 40*, Pf growth 96h -12% and Pf growth 48h 230%.
For O=C(NNS(=O)(=O)c1ccccc1F)c1sccc1-n1cccc1 the results were Shiga toxin inh 8, HCV inhibitor 17%, AMA1-RON2 inh 11%, CHX counter 9, Pf growth 96h -14% and Pf growth 48h 10%.
`CSc1cccc(NC(=O)C2CCN(S(=O)(=O)c3ccc(F)cc3)CC2)c1` gave Shiga toxin inh 14, HCV inhibitor 11µM*, AMA1-RON2 inh -8%, CHX counter 6, Pf growth 96h inconclusive and Pf growth 48h inconclusive.
For CN(CC(=O)Nc1ccc(F)cc1)C(=O)c1cccc(S(=O)(=O)N2CCN(c3ccccc3)CC2)c1 the results were Shiga toxin inh -10, HCV inhibitor -42%, AMA1-RON2 inh -12%, CHX counter -5, Pf growth 96h inconclusive and Pf growth 48h -17%.
CCc1ccccc1NC(=O)COc1ccc2c(c1)OCO2 was read as Shiga toxin inh 47*, HCV inhibitor -2%, AMA1-RON2 inh -22%, CHX counter 15*, Pf growth 96h 0% and Pf growth 48h -7%.
For COc1ccc(O)c(CN2CCC(n3nccc3NC(=O)C3CCCC3)CC2)c1 the results were Shiga toxin inh -22, HCV inhibitor -18%, AMA1-RON2 inh 8%, CHX counter 1, Pf growth 96h inconclusive and Pf growth 48h 13µM*.
Cc1cc(-c2nn(-c3ccccc3F)cc2CN2CCCC(CO)C2)c(C)s1 (configuration not stated) was read as Shiga toxin inh -6, HCV inhibitor inconclusive, AMA1-RON2 inh -4%, CHX counter 10, Pf growth 96h 2.3µM* and Pf growth 48h 22%.
`NC1=NC[C@H](Cc2ccc(O)cc2)N1CCc1cc(C(F)(F)F)cc(C(F)(F)F)c1` gave Shiga toxin inh 16, HCV inhibitor 18%, AMA1-RON2 inh -5%, CHX counter 19*, Pf growth 96h 2.1µM* and Pf growth 48h 5.2µM*.
`COc1ccc(C(=O)c2c[nH]c(C(=O)NCC3CCCO3)c2)cc1` (configuration not stated) gave Shiga toxin inh 28, HCV inhibitor 8%, AMA1-RON2 inh -18%, CHX counter 21*, Pf growth 96h inconclusive and Pf growth 48h -30%.
For COc1ccccc1N1CCN(CC(=O)NC(=O)NCc2ccccc2)CC1 the results were AMA1-RON2 inh -11%.
For O=C(Nc1ccccc1)N1CCC(O)(c2cccc(C(F)(F)F)c2)CC1 the results were Shiga toxin inh -2, HCV inhibitor -3%, AMA1-RON2 inh -9%, CHX counter -1, Pf growth 96h inconclusive and Pf growth 48h -20%.
`Cc1ccc(-c2nc3ccc(Br)cn3c2Cc2cccc(Cl)c2)cc1` gave AMA1-RON2 inh -14%.
CC(C)CCn1cnc2c1c(=O)n(C)c(=O)n2C was read as Shiga toxin inh -7, HCV inhibitor 12%, AMA1-RON2 inh 24%, CHX counter 0, Pf growth 96h -9% and Pf growth 48h -18%.
CC(C)(C)C(=O)Nc1ccc(Cc2ccncc2)cc1 was read as HCV inhibitor 6% and AMA1-RON2 inh 1%.
O=[N+]([O-])c1cccc(/C=N/N2CCN(Cc3ccccc3)CC2)c1 was read as Shiga toxin inh 83*, HCV inhibitor 8%, AMA1-RON2 inh -3%, CHX counter 27*, Pf growth 96h inconclusive and Pf growth 48h 172%.
For CCOC(=O)[C@H]1[C@H]2COc3ccc(Br)cc3[C@H]2N2C(=O)CN(CCc3c[nH]c4ccccc34)C(=O)[C@@]12C the results were HCV inhibitor 1% and AMA1-RON2 inh 0%.
Screening Cc1sc(NC(=O)COc2ccccc2)c(C#N)c1-c1ccccc1 returned Shiga toxin inh -5, HCV inhibitor inconclusive, AMA1-RON2 inh 0%, CHX counter 23*, Pf growth 96h inconclusive and Pf growth 48h -3%.
`c1ccc(NCc2ccccn2)cc1` gave Shiga toxin inh 95*, HCV inhibitor 25%, AMA1-RON2 inh 26%, CHX counter 18*, Pf growth 96h 0% and Pf growth 48h 22%.

Screening data (PubChem BioAssay)
